Measurements taken from PMC7862700, “An all-to-all approach to the identification of sequence-specific readers for epigenetic DNA modifications on cytosine”.

Experiments:
Assay in all cases: DAPPL (digital affinity profiling via proximity ligation, sequencing); 10 mM Tris-HCl pH 7.5, 50 mM NaCl, 1 mM DTT, 4% glycerol, room temperature, 30 min; GST-TFs on glutathione beads, 16-mer random dsDNA library, 0.1% formaldehyde crosslink after washing; high values mean tight binding
Conditions in all cases: protein: recombinant; tags: N-terminal GST; dsDNA, one strand shown
FLI1 = molecular target: T1, FLI1 (Homo sapiens, UniProt Q01543 1-452)
T1 sequence: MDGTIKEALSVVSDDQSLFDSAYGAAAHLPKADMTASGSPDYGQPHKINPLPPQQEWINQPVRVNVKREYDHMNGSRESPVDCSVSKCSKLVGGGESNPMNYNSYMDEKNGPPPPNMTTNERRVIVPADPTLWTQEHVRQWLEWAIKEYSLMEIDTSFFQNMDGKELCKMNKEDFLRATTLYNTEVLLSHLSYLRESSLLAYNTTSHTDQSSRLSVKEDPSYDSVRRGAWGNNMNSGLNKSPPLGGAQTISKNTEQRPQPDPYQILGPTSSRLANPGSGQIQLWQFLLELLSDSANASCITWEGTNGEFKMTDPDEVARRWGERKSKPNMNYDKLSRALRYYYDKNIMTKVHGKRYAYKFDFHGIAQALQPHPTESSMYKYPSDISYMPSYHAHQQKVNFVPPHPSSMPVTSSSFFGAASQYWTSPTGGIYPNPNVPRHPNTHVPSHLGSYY
How it was run: (§1)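 Human transcription factors fused to GST were expressed in yeast, captured on glutathione beads, given DNA barcodes and pooled with a GST-only negative control. Pools were incubated with 200 nmole of a 16-mer random double-stranded DNA library in Tris/NaCl/DTT/glycerol buffer at room temperature for 30 min. They were then washed, crosslinked with 0.1% formaldehyde, proximity-ligated (BsaI/T4 ligase, 1 h, 37 °C), PCR-amplified and sequenced on an Illumina NextSeq500. Binding signal is each 6-mer's read frequency for a factor divided by its frequency for the GST control.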

ELK1 = molecular target: T2, ELK1 (Homo sapiens, UniProt P19419 1-428)
T2 sequence: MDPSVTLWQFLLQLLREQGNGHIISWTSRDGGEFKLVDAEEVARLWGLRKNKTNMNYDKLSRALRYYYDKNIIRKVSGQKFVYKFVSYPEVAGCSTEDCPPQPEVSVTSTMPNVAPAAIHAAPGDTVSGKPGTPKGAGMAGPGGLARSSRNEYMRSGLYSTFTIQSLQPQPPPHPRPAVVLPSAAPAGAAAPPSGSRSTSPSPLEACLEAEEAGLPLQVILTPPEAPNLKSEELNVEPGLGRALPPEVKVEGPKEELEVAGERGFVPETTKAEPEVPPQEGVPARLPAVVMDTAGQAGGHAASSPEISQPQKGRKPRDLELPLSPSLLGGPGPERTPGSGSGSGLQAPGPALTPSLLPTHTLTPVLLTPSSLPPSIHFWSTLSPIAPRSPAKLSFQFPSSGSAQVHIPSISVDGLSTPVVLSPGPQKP
How it was run: as §1

GABPA = molecular target: T3, GABPA (Homo sapiens, UniProt Q06546 1-454)
T3 sequence: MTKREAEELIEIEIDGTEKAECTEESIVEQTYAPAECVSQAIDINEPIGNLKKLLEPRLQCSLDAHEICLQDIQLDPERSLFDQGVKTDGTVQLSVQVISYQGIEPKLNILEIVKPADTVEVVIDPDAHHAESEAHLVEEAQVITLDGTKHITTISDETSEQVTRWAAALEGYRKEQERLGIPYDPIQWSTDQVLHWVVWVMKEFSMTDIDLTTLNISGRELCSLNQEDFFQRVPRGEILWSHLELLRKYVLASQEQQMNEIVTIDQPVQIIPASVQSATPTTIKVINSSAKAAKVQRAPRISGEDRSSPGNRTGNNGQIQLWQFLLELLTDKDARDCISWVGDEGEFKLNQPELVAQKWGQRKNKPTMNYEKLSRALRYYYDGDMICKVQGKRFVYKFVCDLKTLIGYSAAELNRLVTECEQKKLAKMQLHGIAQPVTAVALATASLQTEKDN
How it was run: as §1

ERG = molecular target: T4, ERG (Homo sapiens, UniProt P11308 1-479)
T4 sequence: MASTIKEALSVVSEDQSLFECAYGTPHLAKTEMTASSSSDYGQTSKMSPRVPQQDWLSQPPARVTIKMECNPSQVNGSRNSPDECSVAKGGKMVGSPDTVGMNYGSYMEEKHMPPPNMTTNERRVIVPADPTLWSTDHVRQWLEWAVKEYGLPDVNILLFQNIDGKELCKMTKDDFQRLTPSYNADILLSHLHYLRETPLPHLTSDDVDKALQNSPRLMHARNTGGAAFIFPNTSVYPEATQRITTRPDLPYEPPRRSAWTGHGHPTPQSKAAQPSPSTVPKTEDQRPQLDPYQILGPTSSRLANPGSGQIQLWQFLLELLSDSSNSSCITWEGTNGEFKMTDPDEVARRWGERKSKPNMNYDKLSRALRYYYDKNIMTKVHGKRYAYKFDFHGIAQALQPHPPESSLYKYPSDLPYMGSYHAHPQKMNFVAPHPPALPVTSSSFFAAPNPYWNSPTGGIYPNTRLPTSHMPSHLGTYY
How it was run: as §1

ELF1 = ELF1 (Homo sapiens, UniProt P32519 1-619)
How it was run: as §1

EHF = molecular target: T5, EHF (Homo sapiens, UniProt Q9NZC4 1-300)
T5 sequence: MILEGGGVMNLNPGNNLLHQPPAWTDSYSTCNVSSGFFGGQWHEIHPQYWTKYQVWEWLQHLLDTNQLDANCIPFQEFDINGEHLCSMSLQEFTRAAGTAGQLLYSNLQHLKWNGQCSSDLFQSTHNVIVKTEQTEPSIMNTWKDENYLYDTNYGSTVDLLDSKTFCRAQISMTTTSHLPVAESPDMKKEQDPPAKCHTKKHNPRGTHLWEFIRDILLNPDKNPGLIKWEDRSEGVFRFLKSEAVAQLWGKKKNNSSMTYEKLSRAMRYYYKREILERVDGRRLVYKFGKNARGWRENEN
How it was run: as §1

SPI1 = SPI1 (Homo sapiens, UniProt P17947 1-270)
How it was run: as §1

SPIB = SPIB (Homo sapiens, UniProt Q01892 1-262)
How it was run: as §1

ELK3 = molecular target: T6, ELK3 (Homo sapiens, UniProt P41970 1-407)
T6 sequence: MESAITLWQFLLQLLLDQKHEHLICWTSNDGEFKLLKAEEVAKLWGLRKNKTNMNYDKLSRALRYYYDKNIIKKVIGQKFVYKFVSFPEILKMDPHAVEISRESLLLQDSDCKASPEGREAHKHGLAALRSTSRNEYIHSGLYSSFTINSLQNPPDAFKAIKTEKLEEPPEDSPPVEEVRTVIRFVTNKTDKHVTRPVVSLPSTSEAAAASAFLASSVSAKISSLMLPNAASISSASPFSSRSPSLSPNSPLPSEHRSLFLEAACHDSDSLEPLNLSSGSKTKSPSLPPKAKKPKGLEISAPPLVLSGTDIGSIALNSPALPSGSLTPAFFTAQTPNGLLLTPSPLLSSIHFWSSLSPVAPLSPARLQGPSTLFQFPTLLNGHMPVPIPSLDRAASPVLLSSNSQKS
How it was run: as §1

ELF1, sequence (P32519 whole entry): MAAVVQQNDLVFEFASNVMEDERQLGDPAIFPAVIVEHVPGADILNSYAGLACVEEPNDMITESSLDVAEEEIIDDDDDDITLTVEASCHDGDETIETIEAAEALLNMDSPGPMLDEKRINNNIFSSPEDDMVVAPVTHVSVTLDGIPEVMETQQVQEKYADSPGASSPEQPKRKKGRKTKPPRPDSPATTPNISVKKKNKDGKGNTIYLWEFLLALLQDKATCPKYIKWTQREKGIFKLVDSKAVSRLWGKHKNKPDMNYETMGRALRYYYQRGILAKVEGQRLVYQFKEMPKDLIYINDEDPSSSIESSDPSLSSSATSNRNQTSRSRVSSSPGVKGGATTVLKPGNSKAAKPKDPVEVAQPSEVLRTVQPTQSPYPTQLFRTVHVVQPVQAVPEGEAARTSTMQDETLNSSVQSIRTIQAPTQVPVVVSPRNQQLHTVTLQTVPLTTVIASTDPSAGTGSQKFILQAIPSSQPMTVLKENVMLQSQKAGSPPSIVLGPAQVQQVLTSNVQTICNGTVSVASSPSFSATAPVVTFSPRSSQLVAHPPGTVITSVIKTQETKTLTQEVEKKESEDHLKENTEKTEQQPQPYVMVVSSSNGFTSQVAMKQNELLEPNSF
SPIB, sequence (Q01892 whole entry): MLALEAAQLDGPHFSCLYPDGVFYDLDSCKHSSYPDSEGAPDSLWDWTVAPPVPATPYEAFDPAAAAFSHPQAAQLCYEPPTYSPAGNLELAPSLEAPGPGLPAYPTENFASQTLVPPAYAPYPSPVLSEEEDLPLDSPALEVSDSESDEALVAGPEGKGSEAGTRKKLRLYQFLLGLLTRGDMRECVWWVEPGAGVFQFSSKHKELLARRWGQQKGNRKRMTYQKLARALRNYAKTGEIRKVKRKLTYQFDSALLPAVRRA

Sequence | binding signal (FLI1) | binding signal (ELK1) | binding signal (GABPA) | binding signal (ERG) | binding signal (ELF1) | binding signal (EHF) | binding signal (SPI1) | binding signal (SPIB) | binding signal (ELK3)
ATAAAA | 1.09 fold enrichment (6-mer frequency, TF over GST control) | 1.15 fold enrichment (6-mer frequency, TF over GST control) | 1.1 fold enrichment (6-mer frequency, TF over GST control) | 1.09 fold enrichment (6-mer frequency, TF over GST control) | 1.12 fold enrichment (6-mer frequency, TF over GST control) | 1.1 fold enrichment (6-mer frequency, TF over GST control) | 1.17 fold enrichment (6-mer frequency, TF over GST control) | 1.21 fold enrichment (6-mer frequency, TF over GST control) | 1.12 fold enrichment (6-mer frequency, TF over GST control)
AATCTC | 1.26 fold enrichment (6-mer frequency, TF over GST control) | 1.21 fold enrichment (6-mer frequency, TF over GST control) | 1.28 fold enrichment (6-mer frequency, TF over GST control) | 1.19 fold enrichment (6-mer frequency, TF over GST control) | 1.16 fold enrichment (6-mer frequency, TF over GST control) | 1.27 fold enrichment (6-mer frequency, TF over GST control) | 1.16 fold enrichment (6-mer frequency, TF over GST control) | 1.2 fold enrichment (6-mer frequency, TF over GST control) | 1.15 fold enrichment (6-mer frequency, TF over GST control)
ACTTCA | 1.43 fold enrichment (6-mer frequency, TF over GST control) | 1.41 fold enrichment (6-mer frequency, TF over GST control) | 1.45 fold enrichment (6-mer frequency, TF over GST control) | 1.4 fold enrichment (6-mer frequency, TF over GST control) | 1.42 fold enrichment (6-mer frequency, TF over GST control) | 1.35 fold enrichment (6-mer frequency, TF over GST control) | 1.45 fold enrichment (6-mer frequency, TF over GST control) | 1.47 fold enrichment (6-mer frequency, TF over GST control) | 1.44 fold enrichment (6-mer frequency, TF over GST control)
TTTGTT | 1.26 fold enrichment (6-mer frequency, TF over GST control) | 1.29 fold enrichment (6-mer frequency, TF over GST control) | 1.31 fold enrichment (6-mer frequency, TF over GST control) | 1.28 fold enrichment (6-mer frequency, TF over GST control) | 1.29 fold enrichment (6-mer frequency, TF over GST control) | 1.35 fold enrichment (6-mer frequency, TF over GST control) | 1.22 fold enrichment (6-mer frequency, TF over GST control) | 1.17 fold enrichment (6-mer frequency, TF over GST control) | 1.3 fold enrichment (6-mer frequency, TF over GST control)
TTGCGA | 1.19 fold enrichment (6-mer frequency, TF over GST control) | 1.08 fold enrichment (6-mer frequency, TF over GST control) | 1.1 fold enrichment (6-mer frequency, TF over GST control) | 1.17 fold enrichment (6-mer frequency, TF over GST control) | 1.16 fold enrichment (6-mer frequency, TF over GST control) | 1.13 fold enrichment (6-mer frequency, TF over GST control) | 1.17 fold enrichment (6-mer frequency, TF over GST control) | 1.23 fold enrichment (6-mer frequency, TF over GST control) | 1.21 fold enrichment (6-mer frequency, TF over GST control)
TAAACG | 1.17 fold enrichment (6-mer frequency, TF over GST control) | 1.09 fold enrichment (6-mer frequency, TF over GST control) | 1.15 fold enrichment (6-mer frequency, TF over GST control) | 1.09 fold enrichment (6-mer frequency, TF over GST control) | 1.11 fold enrichment (6-mer frequency, TF over GST control) | 1.17 fold enrichment (6-mer frequency, TF over GST control) | 1.13 fold enrichment (6-mer frequency, TF over GST control) | 1.19 fold enrichment (6-mer frequency, TF over GST control) | 1.13 fold enrichment (6-mer frequency, TF over GST control)
TCCCTC | 1.58 fold enrichment (6-mer frequency, TF over GST control) | 1.6 fold enrichment (6-mer frequency, TF over GST control) | 1.47 fold enrichment (6-mer frequency, TF over GST control) | 1.45 fold enrichment (6-mer frequency, TF over GST control) | 1.51 fold enrichment (6-mer frequency, TF over GST control) | 1.48 fold enrichment (6-mer frequency, TF over GST control) | 1.5 fold enrichment (6-mer frequency, TF over GST control) | 1.58 fold enrichment (6-mer frequency, TF over GST control) | 1.47 fold enrichment (6-mer frequency, TF over GST control)
